The panel holds about 83,000 compounds, 20% with a hit somewhere; the sample as a whole holds those more often.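 A percent growth of 40 corresponds to 60% growth inhibition; 0 means no net growth; -100 means all cells died. Active threshold: below 10.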 Calls of active or inactive are those of the source.
tested on: HL-60(TB) leukemia; assay: NCI-60 one-dose screen, 48 h (100 = growth as untreated, 0 = no growth, -100 = all killed); details: 10 µM unless noted

Row | SMILES | growth
1 | O=C1C=C(OCC=C(C(F)(F)F)C(F)(F)F)c2ccccc2C1=O | -30% (active)
2 | COCC(=O)NNc1[nH]c(-c2ccc(OC)cc2)cc1C#N | 6.53% (active)
3 | Clc1nc2ccccc2cc1Cn1nnc(Cc2ccccc2)n1 | 87.9% (inactive)
4 | CCOC(=O)C1C(=O)C(=O)N(C(C)C)C1C(=O)OCC (stereo not given) | 123% (inactive)
5 | Cc1csc(N/N=C/c2ccncc2)n1 | 92.6% (inactive)
6 | CCOC(=O)C(CC(=O)O)=C(C(=O)OCC)C(=O)OCC | 99.6% (inactive)
7 | COc1ccc(S(=O)(=O)NCCCNc2nccc(-c3c(-c4cccc(N)c4)nc4sccn34)n2)cc1 | 112% (inactive)
8 | CCC[CH2][Sn]1([CH2]CCC)[O]C2C(CO)OC(n3ccc(N)nc3=O)C2[O]1 (stereo not given) | -36.6% (active)
9 | CCc1cc2n(n1)-c1ncc(C(=O)OC)cc1Oc1ccccc1-2 | 105% (inactive)
10 | COc1cc(NCC(=O)Nc2cc(Nc3cccc(C(F)(F)F)c3)ncn2)c(Cl)c(OC)c1Cl | 79.2% (inactive)
11 | C#C[C@@]1(O)[C@@H](CO)O[C@@H](n2ccc3c(N)ncnc32)[C@@H]1O | -25.5% (active)
12 | C[C@@]1(C(=O)Nc2ccc(F)nc2)CCCN1c1nc(Nc2cc(C3CC3)[nH]n2)c2cccn2n1 | 9.68% (active)
13 | CCOC(=O)c1cnn(-c2nc(-c3ccc(F)cc3)c(C#N)c(N3CCOCC3)n2)c1N | 93.1% (inactive)
14 | Cc1cc(C)c(N)c(S(=O)(=O)O)c1 | 106% (inactive)
15 | COc1cc(CNC(=O)CCCC/C=C/C(C)C)ccc1OCc1cn(-c2ccc([N+](=O)[O-])cc2)nn1 | 81% (inactive)
16 | CC(C)n1nc(C#Cc2cccc(O)c2)c2c(N)ncnc21 | -57.9% (active)
17 | Cc1ccc2c(c1)c(Sc1ccc(C(=O)NO)cc1)c1n2CN(C)CC1 | 21.4% (inactive)
18 | NCCCNc1nc2ccccc2c2c(=O)c3cc(F)cc(Cl)c3sc12 | 75.5% (inactive)
19 | CC(C)(C)OC(=O)N1CC(Cn2cc(C(F)(F)F)c3c(Cl)ncnc32)C1 | -67.5% (active)
20 | CC1CN(CC(O)c2ccc(Br)cc2)CCO1 (stereo not given) | 85.4% (inactive)

Row | SMILES | growth
21 | COc1cccc(Nc2nc(SC)nc(-c3cccc([N+](=O)[O-])c3)c2C#N)c1 | 112% (inactive)
22 | CN(CCCCCl)P(=O)(OCc1ccc([N+](=O)[O-])o1)C(F)(F)C[C@H](NC(=O)CNC(=O)c1ccc(N=[N+]=[N-])cc1)C(=O)NCCc1ccc(O)cc1 (stereo not given in full) | 62.6% (inactive)
23 | Oc1ccc(Br)cc1/C=N/NC(=S)NC12CC3CC(CC(C3)C1)C2 | -25.8% (active)
24 | COc1cc(NC(=O)c2cncnc2Nc2ccc3c(ccn3Cc3cccc(F)c3)c2)cc(OC)c1 | 21% (inactive)
25 | CN(C)CCCC1(c2ccc(F)cc2)OCc2cc(-c3ccc(C(F)(F)F)nc3)ccc21 (stereo not given) | 43.1% (inactive)
26 | Cc1cc2ccccc2cn1 | 91.6% (inactive)
27 | C[C@@H]1COCCN1c1cc(C2([S@](C)(=N)=O)CC2)nc(-c2ccnc3[nH]ccc23)n1 | -9.62% (active)
28 | Cc1n(Cc2ccc3ccccc3c2)cc[n+]1Cc1ccc2ccccc2c1 | -38.1% (active)
29 | COc1cc(/C=C2\C=C(c3ccccc3)N(CCc3ccccc3)C2=O)cc(OC)c1OC | 80.3% (inactive)
30 | Fc1ccc(Nc2ccnc(N3CCN(c4ccnc5cc(Cl)ccc45)CC3)n2)cc1 | 15.9% (inactive)
31 | CCCCCC(C)c1ccc(O)c(C)c1 (stereo not given) | 91.4% (inactive)
32 | CCCCCCCC(=O)SCC/C=C/[C@@H]1CC(=O)NCc2cccc(n2)CN(Cc2ccc(Cl)cc2)CC(=O)N[C@@H](C(C)C)C(=O)O1 | 13% (inactive)
33 | COc1ccc(-c2nnc(-c3c(-c4ccccc4)nc4ncccn34)o2)cc1OC | 85.5% (inactive)
34 | Cc1cc(N2CCCCC2)nc(N(CCNc2ccnc3cc(Cl)ccc23)Cc2ccco2)n1 | -46.3% (active)
35 | CN(Cc1ccccc1)c1nc(Cl)c(C2CC(c3ccc(Cl)cc3)=NN2c2cc(Cl)cc(Cl)c2)s1 (stereo not given) | 102% (inactive)
36 | C#CCO[C@H]1CC(CC#C)(CC#C)C(=O)[C@@H]2[C@H]1[C@H]1C[C@@H]3[C@@]4(C)CCC[C@@](C)(C(=O)OC)[C@@H]4CC[C@@]23C=C1C(C)C | 54.8% (inactive)
37 | O=C(Oc1cccc2cccnc12)c1ccccc1 | 93.7% (inactive)
38 | O=c1c2cccc3c(NC4CCCCC4)ccc(c32)c2nc3ccccc3n12 | 62.6% (inactive)
39 | C[C@]12CCC3c4ccc(O)cc4C[C@@H](CCCCCCCCCS(=O)CCCC(F)(F)C(F)(F)F)C3C1CC[C@@H]2O (stereo not given in full) | 73.3% (inactive)
40 | CC(C)(O)c1cn(CCCCN2C(=O)C(=O)c3ccccc32)nn1 | 97.8% (inactive)

Reference: PubChem BioAssay (NCI)
